The results in this text go back to PMC7862700, “An all-to-all approach to the identification of sequence-specific readers for epigenetic DNA modifications on cytosine”.

What all share (experiment): DAPPL (digital affinity profiling via proximity ligation, sequencing); 10 mM Tris-HCl pH 7.5, 50 mM NaCl, 1 mM DTT, 4% glycerol, room temperature, 30 min; GST-TFs on glutathione beads, 16-mer random dsDNA library, 0.1% formaldehyde crosslink after washing; high values mean tight binding
Assay [1] deals with T1, FEV (Homo sapiens, UniProt Q99581 1-238).
T1 sequence: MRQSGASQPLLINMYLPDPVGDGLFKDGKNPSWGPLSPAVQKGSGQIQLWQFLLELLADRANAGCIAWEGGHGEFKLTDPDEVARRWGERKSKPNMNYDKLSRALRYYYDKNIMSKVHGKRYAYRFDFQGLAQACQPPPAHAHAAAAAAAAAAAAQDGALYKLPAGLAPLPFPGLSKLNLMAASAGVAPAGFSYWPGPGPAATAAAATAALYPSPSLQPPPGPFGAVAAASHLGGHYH
To be noted: protein: recombinant; tags: N-terminal GST; dsDNA, one strand shown. The method in brief:
(§1)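 Human transcription factors were made in yeast as GST fusions, captured on glutathione beads and barcoded with DNA. With a tag-only sample included, the pool was incubated with 200 nmole of a random double-stranded 16-mer DNA library in Tris/NaCl/DTT/glycerol buffer at room temperature for 30 min, then crosslinked with 0.1% formaldehyde after washing, ligated by proximity, amplified and sequenced. For binding signal, each hexamer's read frequency for a factor is divided by its frequency for the tag-only sample.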

Assay [2] deals with ETV5 (Homo sapiens, UniProt P41161 1-510). Particulars: protein: recombinant; tags: N-terminal GST; dsDNA, one strand shown. In outline:
as §1

In assay [3] the target is HSF1 (Homo sapiens, UniProt Q00613 1-529). Particulars: protein: recombinant; tags: N-terminal GST; chain copies: 3; dsDNA, one strand shown. In outline:
as §1

Assay [4] deals with T2, SPIC (Homo sapiens, UniProt Q8N5J4 1-248).
T2 sequence: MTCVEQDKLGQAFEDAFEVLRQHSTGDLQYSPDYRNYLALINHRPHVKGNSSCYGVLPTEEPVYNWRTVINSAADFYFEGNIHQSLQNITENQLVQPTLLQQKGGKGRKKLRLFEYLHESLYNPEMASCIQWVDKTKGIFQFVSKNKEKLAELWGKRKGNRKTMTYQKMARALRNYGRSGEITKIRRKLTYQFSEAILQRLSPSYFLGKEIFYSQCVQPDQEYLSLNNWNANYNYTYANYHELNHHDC
Particulars: protein: recombinant; tags: N-terminal GST; dsDNA, one strand shown. The method in brief:
as §1

In assay [5] the target is ELF4 (Homo sapiens, UniProt Q99607 1-663). To be noted: protein: recombinant; tags: N-terminal GST; dsDNA, one strand shown. The method in brief: as §1
For assay [6], the target named is T3, ELK4 (Homo sapiens, UniProt P28324-2 1-405).
T3 sequence: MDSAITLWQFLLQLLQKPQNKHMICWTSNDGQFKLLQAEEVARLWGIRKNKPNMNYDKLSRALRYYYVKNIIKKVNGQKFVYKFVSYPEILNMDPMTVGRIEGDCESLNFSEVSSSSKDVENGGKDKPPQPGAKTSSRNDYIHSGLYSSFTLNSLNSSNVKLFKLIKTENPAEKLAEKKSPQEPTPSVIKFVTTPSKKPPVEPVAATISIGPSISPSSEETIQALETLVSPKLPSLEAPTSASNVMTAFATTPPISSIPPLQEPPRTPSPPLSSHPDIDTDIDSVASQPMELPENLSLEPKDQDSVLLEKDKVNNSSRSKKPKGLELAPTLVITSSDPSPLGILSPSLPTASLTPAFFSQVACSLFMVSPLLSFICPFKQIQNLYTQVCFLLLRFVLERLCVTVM
Particulars: protein: recombinant; tags: N-terminal GST; dsDNA, one strand shown. In outline: as §1

Assay [7] deals with T4, ETV2 (Homo sapiens, UniProt O00321 1-342).
T4 sequence: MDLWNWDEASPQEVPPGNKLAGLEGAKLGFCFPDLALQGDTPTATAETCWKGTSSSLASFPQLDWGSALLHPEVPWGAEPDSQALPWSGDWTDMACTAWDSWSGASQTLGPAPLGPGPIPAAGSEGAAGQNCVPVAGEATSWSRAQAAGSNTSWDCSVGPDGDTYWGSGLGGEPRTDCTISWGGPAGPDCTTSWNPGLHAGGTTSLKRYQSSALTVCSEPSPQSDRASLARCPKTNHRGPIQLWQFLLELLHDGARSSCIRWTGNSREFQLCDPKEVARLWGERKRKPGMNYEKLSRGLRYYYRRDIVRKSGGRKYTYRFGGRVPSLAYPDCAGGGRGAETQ
Particulars: protein: recombinant; tags: N-terminal GST; dsDNA, one strand shown. In outline: as §1

Assay [8] has as its target T5, ELF3 (Homo sapiens, UniProt P78545 1-371).
T5 sequence: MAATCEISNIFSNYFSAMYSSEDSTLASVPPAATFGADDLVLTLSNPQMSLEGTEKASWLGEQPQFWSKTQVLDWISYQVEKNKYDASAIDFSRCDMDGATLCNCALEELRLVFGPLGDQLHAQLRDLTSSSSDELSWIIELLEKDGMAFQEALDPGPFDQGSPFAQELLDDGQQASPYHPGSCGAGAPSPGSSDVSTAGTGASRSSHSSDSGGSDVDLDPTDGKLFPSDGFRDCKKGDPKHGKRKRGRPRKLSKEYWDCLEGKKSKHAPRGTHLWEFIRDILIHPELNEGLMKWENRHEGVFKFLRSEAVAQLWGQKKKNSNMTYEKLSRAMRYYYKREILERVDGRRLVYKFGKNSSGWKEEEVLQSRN
Particulars: protein: recombinant; tags: N-terminal GST; dsDNA, one strand shown. In outline: as §1

Assay [9] has as its target CRX (Homo sapiens, UniProt O43186 1-299). To be noted: protein: recombinant; tags: N-terminal GST; dsDNA, one strand shown. The method in brief: as §1
The target in assay [10] is ETV1 (Homo sapiens, UniProt P50549 1-477). Particulars: protein: recombinant; tags: N-terminal GST; dsDNA, one strand shown. The method in brief:
as §1

The target in assay [11] is T6, ERF (Homo sapiens, UniProt P50548 1-548).
T6 sequence: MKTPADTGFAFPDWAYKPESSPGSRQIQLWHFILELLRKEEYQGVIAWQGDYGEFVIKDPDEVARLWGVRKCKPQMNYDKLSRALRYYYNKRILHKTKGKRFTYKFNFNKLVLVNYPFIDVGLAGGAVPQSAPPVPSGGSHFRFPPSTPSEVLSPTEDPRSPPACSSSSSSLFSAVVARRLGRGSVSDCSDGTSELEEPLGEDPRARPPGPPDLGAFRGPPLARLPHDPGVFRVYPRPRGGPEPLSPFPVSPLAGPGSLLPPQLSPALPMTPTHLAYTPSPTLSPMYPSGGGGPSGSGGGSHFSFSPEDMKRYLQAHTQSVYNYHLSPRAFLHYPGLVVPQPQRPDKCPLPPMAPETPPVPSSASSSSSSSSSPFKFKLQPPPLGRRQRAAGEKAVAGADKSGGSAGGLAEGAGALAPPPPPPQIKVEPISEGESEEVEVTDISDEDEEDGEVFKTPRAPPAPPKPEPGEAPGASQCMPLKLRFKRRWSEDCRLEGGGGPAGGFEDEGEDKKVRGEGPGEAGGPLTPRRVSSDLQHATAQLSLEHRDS
To be noted: protein: recombinant; tags: N-terminal GST; dsDNA, one strand shown. In outline:
as §1

The target in assay [12] is T7, ETV3L (Homo sapiens, UniProt Q6ZN32 1-361).
T7 sequence: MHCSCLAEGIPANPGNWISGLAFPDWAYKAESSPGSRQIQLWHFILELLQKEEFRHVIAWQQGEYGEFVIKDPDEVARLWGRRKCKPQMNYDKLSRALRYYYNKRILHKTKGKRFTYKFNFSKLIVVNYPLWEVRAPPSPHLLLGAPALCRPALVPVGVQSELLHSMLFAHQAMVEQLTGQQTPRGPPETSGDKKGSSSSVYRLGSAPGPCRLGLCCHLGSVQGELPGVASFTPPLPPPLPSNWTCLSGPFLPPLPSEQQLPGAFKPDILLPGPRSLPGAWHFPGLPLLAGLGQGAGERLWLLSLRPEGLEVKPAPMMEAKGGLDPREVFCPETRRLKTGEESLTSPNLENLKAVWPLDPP
Particulars: protein: recombinant; tags: N-terminal GST; dsDNA, one strand shown. In outline:
as §1

Assay [13] addresses T8, ETS2 (Homo sapiens, UniProt P15036 1-469).
T8 sequence: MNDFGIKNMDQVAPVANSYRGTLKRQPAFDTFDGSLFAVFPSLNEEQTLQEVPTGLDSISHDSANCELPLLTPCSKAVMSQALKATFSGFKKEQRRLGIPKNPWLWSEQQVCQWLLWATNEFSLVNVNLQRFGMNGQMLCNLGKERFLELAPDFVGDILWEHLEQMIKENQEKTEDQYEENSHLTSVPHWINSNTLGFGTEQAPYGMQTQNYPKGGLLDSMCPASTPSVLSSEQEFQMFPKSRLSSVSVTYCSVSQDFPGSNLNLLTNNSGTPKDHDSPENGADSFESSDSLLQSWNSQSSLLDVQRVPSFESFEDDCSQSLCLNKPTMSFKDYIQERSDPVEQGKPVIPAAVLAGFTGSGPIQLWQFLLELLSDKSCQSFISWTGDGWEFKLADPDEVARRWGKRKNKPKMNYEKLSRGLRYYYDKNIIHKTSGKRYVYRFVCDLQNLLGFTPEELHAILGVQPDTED
To be noted: protein: recombinant; tags: N-terminal GST; dsDNA, one strand shown. The method in brief:
as §1

Assay [14] deals with T9, SPDEF (Homo sapiens, UniProt O95238 1-335).
T9 sequence: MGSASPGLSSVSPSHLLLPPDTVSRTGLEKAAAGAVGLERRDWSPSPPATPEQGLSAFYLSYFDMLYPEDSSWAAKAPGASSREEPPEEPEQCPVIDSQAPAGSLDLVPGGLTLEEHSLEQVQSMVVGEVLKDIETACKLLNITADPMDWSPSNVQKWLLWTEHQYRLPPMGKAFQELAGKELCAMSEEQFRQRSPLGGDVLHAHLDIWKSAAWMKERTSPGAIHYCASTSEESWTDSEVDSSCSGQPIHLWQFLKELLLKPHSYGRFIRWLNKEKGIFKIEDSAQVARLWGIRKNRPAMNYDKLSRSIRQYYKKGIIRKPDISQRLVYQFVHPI
Particulars: protein: recombinant; tags: N-terminal GST; dsDNA, one strand shown. The method in brief:
as §1

The target of assay [15] is T10, ETV7 (Homo sapiens, UniProt Q9Y603 1-341).
T10 sequence: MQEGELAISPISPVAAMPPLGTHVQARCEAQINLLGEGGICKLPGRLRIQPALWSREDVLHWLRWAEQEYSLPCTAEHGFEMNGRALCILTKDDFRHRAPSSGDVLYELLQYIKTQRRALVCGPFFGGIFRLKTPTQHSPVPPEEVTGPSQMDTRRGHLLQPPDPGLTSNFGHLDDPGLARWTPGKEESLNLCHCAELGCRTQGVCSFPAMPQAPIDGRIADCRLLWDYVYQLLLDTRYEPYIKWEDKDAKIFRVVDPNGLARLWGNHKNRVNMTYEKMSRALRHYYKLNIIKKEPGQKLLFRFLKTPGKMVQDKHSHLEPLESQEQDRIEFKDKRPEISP
Particulars: protein: recombinant; tags: N-terminal GST; dsDNA, one strand shown. The method in brief: as §1

Assay [16] deals with T11, ELF5 (Homo sapiens, UniProt Q9UKW6-2 1-255).
T11 sequence: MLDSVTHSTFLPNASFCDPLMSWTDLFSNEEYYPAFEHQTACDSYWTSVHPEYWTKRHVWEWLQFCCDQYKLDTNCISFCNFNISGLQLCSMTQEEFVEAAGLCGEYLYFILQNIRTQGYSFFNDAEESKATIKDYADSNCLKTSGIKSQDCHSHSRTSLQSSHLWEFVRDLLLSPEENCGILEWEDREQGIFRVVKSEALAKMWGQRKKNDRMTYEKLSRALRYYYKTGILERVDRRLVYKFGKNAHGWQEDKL
To be noted: protein: recombinant; tags: N-terminal GST; dsDNA, one strand shown. The method in brief:
as §1

The target of assay [17] is T12, ETV3 (Homo sapiens, UniProt P41162-2 1-143).
T12 sequence: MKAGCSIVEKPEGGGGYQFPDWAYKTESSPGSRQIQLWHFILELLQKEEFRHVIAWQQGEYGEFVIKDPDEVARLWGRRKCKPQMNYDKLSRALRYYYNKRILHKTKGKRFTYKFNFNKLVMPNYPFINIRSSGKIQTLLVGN
To be noted: protein: recombinant; tags: N-terminal GST; dsDNA, one strand shown. In outline: as §1

Assay [18] has as its target ETV6 (Homo sapiens, UniProt P41212 1-452). To be noted: protein: recombinant; tags: N-terminal GST; dsDNA, one strand shown. The method in brief:
as §1

Chain of CRX (O43186 whole entry): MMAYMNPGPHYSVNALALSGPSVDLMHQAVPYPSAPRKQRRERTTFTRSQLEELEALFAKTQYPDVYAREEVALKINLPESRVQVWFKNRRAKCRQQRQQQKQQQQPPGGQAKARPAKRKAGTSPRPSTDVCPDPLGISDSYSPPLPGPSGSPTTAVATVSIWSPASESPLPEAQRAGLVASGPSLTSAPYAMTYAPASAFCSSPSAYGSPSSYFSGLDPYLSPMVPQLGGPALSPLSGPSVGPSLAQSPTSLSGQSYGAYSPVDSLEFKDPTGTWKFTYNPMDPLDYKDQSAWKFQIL
Chain of ETV1 (P50549 whole entry): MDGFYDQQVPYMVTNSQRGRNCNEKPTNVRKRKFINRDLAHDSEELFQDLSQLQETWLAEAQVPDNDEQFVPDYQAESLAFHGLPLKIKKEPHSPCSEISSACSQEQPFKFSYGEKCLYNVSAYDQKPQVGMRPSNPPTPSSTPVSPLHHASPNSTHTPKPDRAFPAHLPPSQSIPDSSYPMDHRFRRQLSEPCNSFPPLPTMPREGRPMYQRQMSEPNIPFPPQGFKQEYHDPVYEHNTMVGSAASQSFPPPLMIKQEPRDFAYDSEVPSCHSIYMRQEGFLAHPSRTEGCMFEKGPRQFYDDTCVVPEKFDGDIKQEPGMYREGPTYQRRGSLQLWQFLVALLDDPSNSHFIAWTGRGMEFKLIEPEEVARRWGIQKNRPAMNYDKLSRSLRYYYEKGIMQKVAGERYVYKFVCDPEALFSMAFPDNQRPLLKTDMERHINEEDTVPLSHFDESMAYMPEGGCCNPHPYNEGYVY
Chain of ELF4 (Q99607 whole entry): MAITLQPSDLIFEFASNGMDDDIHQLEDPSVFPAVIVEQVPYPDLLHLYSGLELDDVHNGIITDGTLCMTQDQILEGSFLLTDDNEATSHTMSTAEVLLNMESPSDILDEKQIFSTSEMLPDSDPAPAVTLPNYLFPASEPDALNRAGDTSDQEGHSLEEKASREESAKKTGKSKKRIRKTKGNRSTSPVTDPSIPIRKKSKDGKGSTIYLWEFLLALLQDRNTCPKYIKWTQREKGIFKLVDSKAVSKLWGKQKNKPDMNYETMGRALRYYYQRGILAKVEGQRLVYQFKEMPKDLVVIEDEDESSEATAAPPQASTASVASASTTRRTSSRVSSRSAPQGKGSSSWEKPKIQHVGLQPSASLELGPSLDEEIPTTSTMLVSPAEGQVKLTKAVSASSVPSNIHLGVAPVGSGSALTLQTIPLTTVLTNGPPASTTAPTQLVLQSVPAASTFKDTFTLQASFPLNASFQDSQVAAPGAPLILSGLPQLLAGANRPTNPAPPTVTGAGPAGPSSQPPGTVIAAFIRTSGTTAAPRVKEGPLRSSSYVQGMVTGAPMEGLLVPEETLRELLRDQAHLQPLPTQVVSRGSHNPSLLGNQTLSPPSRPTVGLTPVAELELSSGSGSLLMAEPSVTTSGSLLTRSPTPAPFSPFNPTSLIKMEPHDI
Chain of HSF1 (Q00613 whole entry): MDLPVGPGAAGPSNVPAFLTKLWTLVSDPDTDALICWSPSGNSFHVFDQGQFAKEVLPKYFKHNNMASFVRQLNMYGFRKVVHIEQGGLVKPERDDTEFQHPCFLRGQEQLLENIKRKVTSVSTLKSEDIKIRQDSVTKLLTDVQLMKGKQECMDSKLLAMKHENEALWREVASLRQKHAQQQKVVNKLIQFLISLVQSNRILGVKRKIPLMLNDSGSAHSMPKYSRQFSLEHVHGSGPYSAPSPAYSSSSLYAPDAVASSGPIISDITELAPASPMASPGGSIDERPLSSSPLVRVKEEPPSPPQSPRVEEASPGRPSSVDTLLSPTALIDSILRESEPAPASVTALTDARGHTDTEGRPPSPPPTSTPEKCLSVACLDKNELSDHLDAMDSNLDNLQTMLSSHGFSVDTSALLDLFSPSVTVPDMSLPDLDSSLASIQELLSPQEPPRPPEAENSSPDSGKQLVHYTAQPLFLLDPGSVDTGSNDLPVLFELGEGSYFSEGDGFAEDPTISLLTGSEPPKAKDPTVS
Chain of ETV6 (P41212 whole entry): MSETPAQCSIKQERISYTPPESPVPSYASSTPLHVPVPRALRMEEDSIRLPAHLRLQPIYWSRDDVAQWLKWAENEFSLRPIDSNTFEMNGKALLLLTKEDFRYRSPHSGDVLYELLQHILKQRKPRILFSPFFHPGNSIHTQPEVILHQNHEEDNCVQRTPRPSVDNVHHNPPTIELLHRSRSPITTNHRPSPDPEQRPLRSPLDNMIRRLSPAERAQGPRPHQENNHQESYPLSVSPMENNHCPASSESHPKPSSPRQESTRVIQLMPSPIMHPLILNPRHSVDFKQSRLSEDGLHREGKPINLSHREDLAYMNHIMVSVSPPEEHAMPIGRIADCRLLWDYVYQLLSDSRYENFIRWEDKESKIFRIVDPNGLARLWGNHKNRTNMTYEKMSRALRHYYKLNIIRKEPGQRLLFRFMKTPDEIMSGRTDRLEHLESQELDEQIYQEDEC
Chain of ETV5 (P41161 whole entry): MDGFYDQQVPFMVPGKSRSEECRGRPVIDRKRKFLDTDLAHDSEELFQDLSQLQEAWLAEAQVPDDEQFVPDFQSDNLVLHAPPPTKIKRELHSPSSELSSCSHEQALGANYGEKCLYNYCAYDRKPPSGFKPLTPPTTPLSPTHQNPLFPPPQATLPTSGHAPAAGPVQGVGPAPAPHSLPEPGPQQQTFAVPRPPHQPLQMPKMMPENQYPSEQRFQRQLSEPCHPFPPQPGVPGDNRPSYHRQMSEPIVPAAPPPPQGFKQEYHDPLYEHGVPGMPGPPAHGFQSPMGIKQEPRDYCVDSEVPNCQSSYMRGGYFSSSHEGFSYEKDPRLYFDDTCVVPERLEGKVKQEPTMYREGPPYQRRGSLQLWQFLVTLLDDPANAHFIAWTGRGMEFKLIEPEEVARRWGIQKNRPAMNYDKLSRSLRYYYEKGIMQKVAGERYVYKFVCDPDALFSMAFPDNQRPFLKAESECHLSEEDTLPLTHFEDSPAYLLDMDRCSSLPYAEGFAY

ATACAC: the binding signal in assay [1] was 1.24 fold enrichment (6-mer frequency, TF over GST control); in [2], 1.22 fold enrichment (6-mer frequency, TF over GST control); in [3], 1.01 fold enrichment (6-mer frequency, TF over GST control); in [4], 1.22 fold enrichment (6-mer frequency, TF over GST control); in assay [5], 1.24 fold enrichment (6-mer frequency, TF over GST control); in assay [6], 1.25 fold enrichment (6-mer frequency, TF over GST control). In addition, the binding signal in assay [7] is 1.24 fold enrichment (6-mer frequency, TF over GST control); in assay [8], 1.16 fold enrichment (6-mer frequency, TF over GST control); in assay [9], 1.04 fold enrichment (6-mer frequency, TF over GST control); in assay [10], 1.31 fold enrichment (6-mer frequency, TF over GST control); in [11] it was 1.32 fold enrichment (6-mer frequency, TF over GST control); in [12], 1.18 fold enrichment (6-mer frequency, TF over GST control). For the same sequence, the binding signal is 1.16 fold enrichment (6-mer frequency, TF over GST control) in [13]; 1.28 fold enrichment (6-mer frequency, TF over GST control) in assay [14]; 1.21 fold enrichment (6-mer frequency, TF over GST control) in assay [15]; 1.15 fold enrichment (6-mer frequency, TF over GST control) in [16]; 1.17 fold enrichment (6-mer frequency, TF over GST control) in assay [17]; 1.12 fold enrichment (6-mer frequency, TF over GST control) in assay [18].
